# Screening data as filed in PubChem.
# MT1-MMP txn act: activates MT1-MMP transcription. activation factor at 10 µM. AID 750. HT1080 MT1-MMP promoter luciferase reporter, luminescence, overnight; hits give high values. actives 0.16% (n = 86,000);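 active = activation factor of at least 2 for MT1-MMP transcription at 10 µM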
# Measles CPE: protection of cells from measles virus; protection (pct of control), % at 4 µM; Measles virus-infected cells, CPE protection, absorbance; AID 841; actives 1.5% (n = 140,000); in the data active = protection mostly above about 24%, no sharp cut-off; inactive = mostly below about 26%
# PostGolgi ctrl: growth of the yeast control strain, post-Golgi counter-screen; efflux-deficient yeast background strain, growth absorbance A615, 16 h; inhibition, % at 10 µM; actives 5% (n = 98,000)
# PostGolgi yeast: growth inhibition of a yeast mutant, post-Golgi transport screen; post-Golgi transport phenotypic cell assay; inhibition, % at 10 µM; actives 0.9% (n = 98,000); AID 739;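 note: yeast cells grown in 1536-well plates; yeast grown about 18 h at 30C before absorbance read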
# An asterisk follows results filed as active; . = no result given. Hits are enriched below; roughly 5.3% of the tested compounds scored in any of these assays. Cut-off read from the data, not from the text of the source, unless noted: active = inhibition above about 30%; inactive = the rest.
SMILES,MT1-MMP txn act,Measles CPE,PostGolgi ctrl,PostGolgi yeast
COc1ccc(NC(=O)CCN2CCN(S(=O)(=O)c3cc(Cl)ccc3OC)CC2)cc1,1.2,36,6,4
N#CC1=C(N)NC(SCc2ccc(Cl)cc2)=C(C#N)C12CCCCC2,0.8,-1,18,48*
COc1ccc(-c2nnc3ccc(SCC(=O)Nc4nc5ccc(C)cc5s4)nn23)cc1OC,.,28*,.,.
CN(CC(O)COCc1ccc2c(c1)OCO2)C1CCCCC1 (centres undefined),.,12,.,.
CCOC(=O)c1cnn(-c2nc(SC)nc3sc4c(c23)CCCC4)c1N,1.1,14,76*,8
O=S(=O)(Nc1ncnc2sc3c(c12)CCC3)c1ccc2ccccc2c1,1.1,3,18,5
CCc1oc(C(=O)O)cc1COC,1.1,18,33*,-21
O=C1CC(c2ccc(F)cc2)CC(O)=C1C=NCCN1CCNCC1 (centres undefined),1.2,15,.,.
Cc1cc(NS(=O)(=O)c2ccc(Nc3nc(-c4ccc(O)cc4)cs3)cc2)no1,.,5,.,.
COc1ccc(Cl)cc1NC(=O)C(C)N1CCN(C/C=C/c2ccccc2)CC1 (centres undefined),1,5,19,65*
CC(C)Oc1ccc(C(CC(=O)O)NC(=O)c2cccs2)cc1 (centres undefined),1.2,2,3,-10
CC(C)[C@H](NC(=O)NC1CCCC1)C(=O)O,1,7,3,6
Cc1ccc(-c2nc3ncccn3c2NC2CCCC2)o1,.,9,9,6
C/C=N/NC(=O)CCNC(=O)c1ccccc1,.,4,.,.
Cc1cccc(OCCSCc2nc3ccccc3[nH]2)c1,.,9,23,2
Cc1nc(N2CCC(C)CC2)c2oc3ccccc3c2n1,1,3,30*,4
O=C(O)c1ccc(N/N=C/c2ccc(OC(=O)c3ccccc3Cl)cc2)cc1,.,6,.,.
COC(CNC(=O)c1cc(C)nn1-c1ccccc1)OC,1.3,2,18,-5
N/C(Cc1ccc(Cl)cc1)=N\OC(=O)c1cccc2ccccc12,1.1,2,104*,82*
CC(=O)Nc1ccc(SC(C)C(=O)NC(N)=O)cc1 (centres undefined),.,17,13,1
O=C(CN1CCOCC1)Nc1cccc(Br)c1,1.2,6,31*,-4
Cc1ccc(Nc2nc(-c3c(C)nc4ccccn34)cs2)cc1,.,7,75*,-9
CCc1c2c(nc3ccc(OC)cc13)OC(C)C2 (centres undefined),1.3,.,.,.
CCCN(CCC)c1nc(N)nc(-c2cc(Cl)ccc2OC)n1,.,-1,56*,9
Cc1cc[n+](CC(=O)Nc2cc(C(F)(F)F)ccc2Cl)cc1,.,21,9,1
SMILES,MT1-MMP txn act,Measles CPE,PostGolgi ctrl,PostGolgi yeast
COc1ccc(-c2[nH]ncc2Oc2ccccc2OC)c(O)c1,1.2,1,19,6
O=[N+]([O-])c1ccc(-c2cnc(SC(c3ccccc3)c3ccccc3)[nH]2)cc1,.,7,.,.
Cn1c(Oc2ccc3c(c2)OCO3)nc2c1c(=O)n(Cc1ccccc1)c(=O)n2C,1.1,4,31*,5
COc1ccc2nc(NC(=O)C3CCN(S(=O)(=O)c4cccs4)CC3)sc2c1,0.9,14,37*,2
CCCC(=O)Nc1ccc(-c2nc3cc(C)ccc3o2)cc1,.,6,30*,2
c1ccc(N2CCN(c3ncnc4scc(-c5cccs5)c34)CC2)cc1,1.1,2,47*,-2
CCc1ccc(NC(=O)c2cccnc2)cc1,1.5,11,5,3
O=C(Nc1ccc2oc(-c3ccccc3)nc2c1)c1cccnc1,1.4,59*,15,-10
CC1CC(C)(C)N2C(=O)C3(Nc4ccccc4S3)c3cccc1c32 (centres undefined),1.1,9,45*,-1
COc1ccc2nc(C)cc(N3CC(C)OC(C)C3)c2c1 (centres undefined),1.2,27*,4,0
O=C(OCC(=O)N1CCCC1)c1cncc(Br)c1,1.2,43*,-3,1
COc1ccc(/C=C2/SC(=O)N(CCNC(=O)C3CCCN3C(=O)c3cccs3)C2=O)cc1 (centres undefined),.,42*,.,.
Cc1cccc(NC(=O)C2CCCN2C(=O)OCC(C)C)c1C (centres undefined),1.1,7,35*,-3
CCn1c(O)c(/C=N/n2cnnc2)sc1=S,1,6,30*,6
Cc1ccc(S(=O)(=O)N2CCN(CC(=O)NC3CCCc4ccccc43)CC2)cc1C (centres undefined),.,7,19,2
